This is a sample that favours compounds with a hit; in the whole collection about 2.4% have one here.
POLB inh – DNA polymerase beta (human) inhibition | P06746 | Pol beta primer extension/strand displacement, fluorescence kinetic | Potency, µM (series often up to 114 µM), for inactives: at the top dose activity change, negative = inhibition, hits mostly inhibitors | actives 1.3% (n = 340,000) | AID 485314; also: % is scaled to controls: 0 for no effect and ±100 for the full control effect
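Enzyme-only controls used 10 nM Pol beta; buffer lacking enzyme served as negative control. Compound preincubated 15 min, then 50 nM substrate added; 0 and 10 min reads at room temperature.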
FEN1 inhibitor – human FEN1 inhibition | P39748 | Recombinant FEN1 flap cleavage, fluorescence, 15 min | Potency, µM (highest dose often 114 µM), without a hit: top-dose activity change, negative = inhibition, usual class: inhibitors | actives 0.35% (n = 390,000); also: % is scaled to controls: 0 for no effect and ±100 for the full control effect; nearly all actives have a fitted effect of over 65% in size
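Read-out was taken twice, immediately and after 15 min, following addition of 50 nM substrate to 10 nM FEN1 that had sat with test compound for 15 min at room temperature. Curves came from a four-parameter Hill model.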
POLI inh – DNA polymerase iota (human) inhibition | Q9UNA4 | Pol iota fluorescent replication assay, 10 min | Potency, µM (doses to about 115 µM), for the others: at the top dose activity, negative = inhibition, hits mostly inhibitors | actives 1% (n = 390,000) | AID 588590
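Pol iota at 10 nM preincubated 15 min with compounds at room temperature; reaction started with fluorescent substrate, 50 nM final. Fluorescence read kinetically at 0 and 10 min; buffer-only wells as negative control.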
Pol eta inh-1 – blocks human DNA polymerase eta activity. Q9Y253. recombinant Pol eta, fluorescent DNA replication assay. actives 1.2% (n = 390,000). Potency, µM (highest dose often 114 µM), inactives show at the highest dose activity change, negative = inhibition, usual class: inhibitors. AID 588591; also: % is scaled to controls: 0 for no effect and ±100 for the full control effect
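Fluorescent replication assay: 50 nM final substrate added after a 15 min room-temperature compound preincubation with 10 nM enzyme. Signal taken at 0 min and again at 10 min.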
WRN inhibitor – inhibitors of human WRN helicase. Q14191. Potency, µM (titrated, usually from 114 µM), for the others: at the top dose activity change, negative = inhibition, actives largely listed as inhibitors. actives 0.46% (n = 360,000). WRN helicase unwinding, fluorescent forked duplex, kinetic; also: % is scaled to controls: 0 for no effect and ±100 for the full control effect; nearly all actives have a fitted effect of over 55% in size
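Kinetic fluorescence helicase assay: unwinding of a quenched forked DNA duplex (100 nM final) with 2 mM ATP final raises red fluorescence (525/598 nm). Compounds sat 15 min at room temperature with 20 nM WRN beforehand.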
Pol kappa inh-1 – blocks human DNA polymerase kappa activity. Potency, µM (highest dose often 107 µM), for inactives: top-dose activity, negative = inhibition, usual class: inhibitors. AID 588579. actives 0.53% (n = 400,000). Q9UBT6. purified Pol kappa, fluorescent DNA synthesis assay, 10 min; also: % is scaled to controls: 0 for no effect and ±100 for the full control effect
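10 nM Pol kappa preincubated 15 min at room temperature with compounds, then reaction started with substrate at 50 nM final. Fluorescence read kinetically at 0 and 10 min; buffer-only wells served as negative control.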
Pol iota confirm – Confirm cherry-picked inhibitors of human polymerase iota. shares compounds with Pol kappa inh-1. Pol iota primer extension, TAMRA/BHQ fluorescence. Potency, µM, most hits filed as inhibitors. actives 77% (n = 1,500). AID 720496
Pol kappa inh-2 – Pol kappa (human) inhibition, cherry-pick confirmation; shares compounds with Pol eta inh-1; actives 76% (n = 920); Potency, µM, usual class: inhibitors; AID 720501; purified Pol-kappa, fluorescent strand-displacement substrate
Pol eta inh-2 – confirmation of human DNA polymerase eta inhibitors. shares compounds with Pol eta inh-1. Pol eta primer extension, TAMRA/BHQ fluorescence, 10 min. Potency, µM, most hits filed as inhibitors. actives 64% (n = 2,600)
Starred values were filed as active, the others as inactive; ? = inconclusive; nt = no result shown; [ ] = remark or other dose. Calls follow the shape of the dose curve; as a rule, active = well fitted curve in the direction sought with a large enough effect; inconclusive = small, poorly fitted or top-dose-only effect, or another doubt; inactive = no such curve, though single readings can be large; an effect the other way counts as inactive or inconclusive. Potency is read from the fitted curve at half-maximal effect.

SMILES	POLB inh	FEN1 inhibitor	POLI inh	Pol eta inh-1	WRN inhibitor	Pol kappa inh-1	Pol iota confirm	Pol eta inh-2	others
CC(=O)Nc1nnc(SCc2cc(=O)c3cc(C)ccc3[nH]2)s1	40µM*	-11%	79µM*	50µM*	nt	-3%[60.1 µM]	67*	?	Pol kappa inh-2=17*
Cc1noc(C)c1-c1cc(NCc2cccs2)ncn1	nt	nt	nt	nt	nt	4%[60.1 µM]	nt	nt
O=C(NCc1ccco1)c1ccccc1O	-5%	-2%	12%	-1%	10%	2%	nt	nt
COCCn1c(C)cc(C(=O)COC(=O)c2ccc3c(c2)NC(=O)CS3)c1C	9%	8%	-3%	?	-5%	-11%	nt	nt
CCCSc1nc(C)c(-c2csc(C(C#N)=C3CCCC3)n2)cc1C#N	-103%	-18%	?	45µM*	?	?	67*	34*
COc1ccc(Oc2ncc3nc(-c4cc(F)cc(F)c4)c(=O)n(C[C@H]4CCCO4)c3n2)cc1	nt	nt	nt	nt	nt	-9%[60.1 µM]	nt	nt
Cc1cccc(NC(=O)Cn2c(O)c(N=NC(=O)c3ccccc3O)c3ccccc32)c1	16µM*	-34%	91%	45µM*	?	-15%	47*	?
COc1ccc(OC)c([N+](=O)[O-])c1C(N)=O	6.3µM*	?	18µM*	50µM*	?	?	21*	30*
COc1ccc(-c2coc3c2c(C)cc2oc(=O)c(CC(=O)O)c(C)c23)cc1	12%	?	-6%	-14%	nt	-1%	nt	nt
S=c1[nH]nc(-c2cc(-c3ccccc3)n[nH]2)n1/N=C/C=C/c1ccco1	22µM*	?	14µM*	22µM*	?	50µM*	?	30*	Pol kappa inh-2=24*
CC(=O)Nc1ccc(S(=O)(=O)N(C)CC(=O)OCC(=O)N2CCN(C(=O)c3ccco3)CC2)cc1	nt	1%	40µM*	28µM*	-15%[11.6 µM]	?	?	76*
Cc1c(O)ccc2c1OC(C)(C)CC2	nt	8%	53%	nt	nt	-8%	nt	nt
O=[N+]([O-])c1cc(Cl)cc(/C=N/NC(=S)Nc2ccc(S(=O)(=O)N3CCOCC3)cc2)c1O	?	?	?	79µM*	-32%[11.6 µM]	?	?	?
Cc1ccc(NC(=O)CN(C)C(=O)c2cc(-c3ccco3)nc3ccccc23)cc1	nt	-19%	18µM*	20µM*	71µM*	50µM*	42*	60*
COCCNC(=O)/C(C#N)=C/c1cccc(/C=C(\C#N)C(=O)NCCOC)c1	-1%	1%	116%	-10%	-3%	-7%	nt	nt
O=C1C2C(C(=O)N1/N=C/c1cc([N+](=O)[O-])c(O)cc1O)C1C=CC2C12CC2 (stereo not drawn)	11µM*	-32%	20µM*	10µM*	?	50µM*	42*	30*
CC(=O)Nc1ccc(/C=C/c2ccccn2)cc1	nt	15%	15%	nt	nt	-3%	nt	nt
CC(=O)c1cccc(NC(=O)CSc2ccc(-c3ccco3)nn2)c1	50µM*	-6%	22µM*	?	?	?	?	?
O=C(Nc1cccc(S(=O)(=O)NC2=NCCCCC2)c1)c1cc(-c2ccccc2)nc2ccccc12	9%	-17%	9%	-4%	-4%	-10%	nt	nt

From PubChem BioAssay
